Shown are actives, neighbours in structure and some others; about 22% of the full set was active somewhere.
CYP2C19 inh = human CYP2C19 inhibition | inhibition, % at 5 µM | 96,000 tested, 21% active | CYP2C19 Supersomes, luciferin-H EGE luminescence, 30 min;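 active means CYP2C19 inhibition above a set limit at 5 µM in the primary screen, cut at about 50% in these data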
CYP2C9 inhib = blocks human cytochrome P450 2C9. 96,000 tested, 20% active. AID 777. inhibition, % at 5 µM. P11712. CYP2C9 Supersomes, luciferin-H conversion, luminescence;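 active means blocking of liver enzyme CYP2C9 beyond about 50% at 5 µM, limit read from the data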
Target sequence (P11712 whole entry, looked up): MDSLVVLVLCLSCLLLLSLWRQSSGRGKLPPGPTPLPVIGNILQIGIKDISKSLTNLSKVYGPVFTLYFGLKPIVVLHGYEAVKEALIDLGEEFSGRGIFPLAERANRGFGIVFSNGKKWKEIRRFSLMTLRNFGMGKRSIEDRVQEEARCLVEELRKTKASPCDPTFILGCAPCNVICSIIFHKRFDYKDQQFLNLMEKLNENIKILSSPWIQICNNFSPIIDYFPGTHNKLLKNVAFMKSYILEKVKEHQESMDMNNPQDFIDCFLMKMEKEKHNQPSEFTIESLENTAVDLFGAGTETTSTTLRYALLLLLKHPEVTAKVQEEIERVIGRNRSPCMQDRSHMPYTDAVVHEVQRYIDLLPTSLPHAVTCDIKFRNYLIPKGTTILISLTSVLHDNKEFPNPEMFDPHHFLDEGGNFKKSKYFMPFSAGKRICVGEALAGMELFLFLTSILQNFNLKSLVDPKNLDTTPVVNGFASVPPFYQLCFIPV
F-actin modifier = cytoskeleton assembly modification | HUVEC TNFa F-actin phalloidin imaging, high content | inhibition, % at 2 µM | 91,000 tested, 0.18% active;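 active means inhibition above the batch mean plus 3 SD and confirmed as a hit by visual image inspection, cut at about 30% in these data, passing the limit was not always enough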
CYP2C9 activ = increases human cytochrome P450 2C9 activity | activation factor at 5 µM | AID 1024 | recombinant CYP2C9, luciferin-H conversion, luminescence; stronger effect = higher value; factor 1 = untreated enzyme, 0 = blocked | 96,000 tested, 1.4% active | P11712;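 active means activation factor of 2 or more for CYP2C9 at a 5 µM dose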
CYP2C19 act = activators of human cytochrome P450 2C19. AID 1025. recombinant CYP2C19, luciferin-H EGE luminescence; stronger effect = higher value; 0 = fully inhibited enzyme, 1 = untreated enzyme. 96,000 tested, under 10 active. P33261. activation factor at 5 µM;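 active means activation factor of at least 2 at 5 µM in the primary screen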
E-sel TNF inh = blocks E-selectin expression induced by TNF alpha; HUVEC TNFa-induced E-selectin immunofluorescence, high content; inhibition, % at 2 µM; 120,000 tested, 0.71% active; AID 1246;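 active means inhibition above the batch mean plus 3 SD, and confirmed as a hit on visual image review, cut at about 43% in these data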
Of the large screens only hits and unclear results are named; the others gave an inactive call.

COCCNC(=O)CSc1nc(-c2ccc(OC)c(OC)c2)cc(C(F)(F)F)n1	CYP2C9 inhib 60.5
Cc1nn(C)c(=O)n1-c1ccc(Oc2ccccc2)cc1	CYP2C9 inhib 91 (no result: F-actin modifier, E-sel TNF inh)
Cc1cccc(C(=O)NC(NCCc2ccccc2)C(Cl)(Cl)Cl)c1 (stereo not given)	none
COc1ccc2[nH]c(C)c(CCN3C(=O)C4C5C=CC(C5)C4C3=O)c2c1 (stereo not given)	CYP2C19 inh 94, E-sel TNF inh 70
CN1CCN(CC(=O)N(C)c2nc(-c3ccccc3)cs2)CC1	none (no result: F-actin modifier, E-sel TNF inh)
CCc1cc2c(NCC(=O)O)ncnc2s1	none (no result: E-sel TNF inh)
COc1ccc2nc(N3C(=O)CC(Cc4cc(C)cc(C)c4)C3=O)sc2c1 (stereo not given)	none
Cc1ccc(NC(=O)Cc2ccc(F)cc2)cc1	CYP2C19 inh 97.1
Cc1cccc(NC(=O)CC2NCCNC2=O)c1 (stereo not given)	none
CCOC(=O)C(NC(C)=O)(N1CCc2ccccc2C1)C(F)(F)F (stereo not given)	CYP2C19 inh 75, CYP2C9 inhib 92
COc1cccc(C2C(C#N)=C(N)OC(C(C)(C)C)=C2C#N)c1 (stereo not given)	CYP2C19 inh 85, CYP2C9 inhib 94 (no result: E-sel TNF inh)
CCCn1c(NCc2ccc3c(c2)OCO3)nc2ccccc21	CYP2C19 inh 59 (no result: F-actin modifier, E-sel TNF inh)
CC(C)n1nnnc1SCC(=O)Nc1ccccc1N1CCOCC1	CYP2C19 inh 56 (no result: F-actin modifier, E-sel TNF inh)
COC(=O)c1ccccc1NC(=O)CN(c1ccccc1)S(=O)(=O)N(C)C	none (no result: CYP2C19 inh, CYP2C9 inhib, CYP2C9 activ, CYP2C19 act)
CCOC(=O)c1c(C)[nH]c(C(=O)COC(=O)c2cn(CC)c3nc(C)ccc3c2=O)c1C	none (no result: F-actin modifier, E-sel TNF inh)
Cc1cc(NC(=O)CSc2nnc(-c3ccc(S(=O)(=O)N4CCCC4)cc3)n2C)no1	none
O=C(COc1ccccc1)N(Cc1ccccc1)c1nc(-c2ccccc2)cs1	none
CC(C)NC(=O)NC(=O)CSc1nnc(COc2ccccc2Cl)o1	none
Cc1ccc(S(=O)(=O)N2CC3CCC2C3)cc1 (stereo not given)	CYP2C19 inh 65 (no result: E-sel TNF inh)
N#Cc1ccccc1Sc1ccccc1N	CYP2C19 inh 57, CYP2C9 inhib 59
O=C1c2cccnc2C(Nc2cccc(F)c2)N1Cc1ccco1 (stereo not given)	none (no result: CYP2C19 inh, CYP2C9 inhib, F-actin modifier, CYP2C9 activ, CYP2C19 act)
COc1ccc(CC(=O)Nc2ccc(-c3cn4ccc(C)cc4n3)cc2)cc1	CYP2C19 inh 66.9
O=S(=O)(c1ccc(F)c(Cl)c1)N1CCCC1	CYP2C19 inh 54.5
Cc1ccc(OCCC(=O)OCC(=O)N2c3ccccc3CC2C)cc1 (stereo not given)	none (no result: F-actin modifier, E-sel TNF inh)
OCCn1c(SCCOc2ccccc2)nc2ccccc21	CYP2C19 inh 75
CC(=O)Nc1cccc(-c2nnc(-c3ccccc3)o2)c1	none
C=C1N(CCCCCC(=O)O)C(=O)OC12CCCCC2	none (no result: F-actin modifier)
CC(=O)Nc1ccc(S(=O)(=O)N2CCN(c3cccc(C)c3C)CC2)cc1	CYP2C9 inhib 75
CCC(C)c1ccc(NC(=O)C2CCCN(c3ncccn3)C2)cc1 (stereo not given)	none
Cn1c(C(=O)NCCCN2CCN(c3ccccc3F)CC2)cc2c(=O)n(C)c3ccccc3c21	CYP2C19 inh 65.6, CYP2C9 inhib 50.0
COc1ccccc1-c1noc(CCC(=O)Nc2cccc(C)c2)n1	CYP2C19 inh 74
Cc1cc(C(C)(C)C)cc(S(=O)(=O)NCC(=O)O)c1C	CYP2C9 activ 2.3
Cn1cccc1C(=S)N=P(C1CCCCC1)(N1CCOCC1)N1CCOCC1	none
Cc1nn(-c2ccccc2)c(Cl)c1C1C(C#N)=C(N)Oc2n[nH]c(C)c21 (stereo not given)	CYP2C19 inh 83, CYP2C9 inhib 78 (no result: F-actin modifier)
Cc1cccc(NC(c2ccc(O)cc2)c2ccc3ccc(C)nc3c2O)n1 (stereo not given)	CYP2C9 activ 2
O=C(c1cccc(Cl)c1)N1CCN(C(=O)c2ccccc2F)CC1	CYP2C19 inh 65.7, CYP2C9 inhib 54.5
O=S(=O)(NCCCN1CCN(c2ccccc2F)CC1)c1cccc2cccnc12	CYP2C19 inh 55.3, CYP2C9 activ 2.3 (no result: E-sel TNF inh)
CCOc1ccc(/C=C/C(=O)Nc2ccc(OC)cc2[N+](=O)[O-])cc1	CYP2C9 activ 2.4
O=C(Cn1nc(-c2ccc(Cl)cc2)c2ccccc2c1=O)NCC1CCCO1 (stereo not given)	none
CS(=O)(=O)N(CC(=O)NCC1CCCO1)Cc1ccc(Cl)cc1 (stereo not given)	CYP2C19 inh 78
Cc1ccc(Oc2ccc(NC(=O)Cn3ccsc3=N)cc2)cc1	none
COc1cccc(-c2nc(N3CCN(c4ccccc4)CC3)c3ccccc3n2)c1O	CYP2C9 inhib 55
NC(=O)CSc1nnc(-c2ccc(S(=O)(=O)N3CCOCC3)cc2)n1CC1CCCO1 (stereo not given)	none
Cn1c(-c2ccc(F)cc2)cnc1NCc1ccccc1	none
CN1CCCN(C(=O)c2ccc(Cl)c(S(=O)(=O)N(C)c3ccccc3)c2)CC1	none (no result: E-sel TNF inh)
COc1cc(C(=O)NCCC(=O)NCCN2CCCCCC2)cc(OC)c1OC	none (no result: F-actin modifier)
CCN(CCNC(=O)CC1Oc2ccccc2NC1=O)c1ccccc1 (stereo not given)	CYP2C19 inh 61 (no result: E-sel TNF inh)
Cc1ccc(SCc2nc(N)nc(Nc3ccccc3C)n2)c(C)c1	none (no result: CYP2C19 inh, CYP2C9 inhib, F-actin modifier, CYP2C9 activ, CYP2C19 act)
CCC1(C)Cc2c(sc(NC(=O)CCC(=O)O)c2C#N)CO1 (stereo not given)	none (no result: E-sel TNF inh)
CCCn1c(SCC(=O)NCCc2ccccc2)nnc1-c1ccco1	none (no result: CYP2C19 inh, CYP2C9 inhib, CYP2C9 activ, CYP2C19 act)
N#CCCn1c(SCC(=O)Nc2ccc(N3CCOCC3)cc2)nc2ccccc21	none (no result: CYP2C19 inh, CYP2C9 inhib, F-actin modifier, CYP2C9 activ, CYP2C19 act)
CN(Cc1nc2ccccc2n1C)S(C)(=O)=O	none
Cc1ccccc1-c1nc(CN2CCC(C(=O)NC3CCN(Cc4ccccc4)CC3)CC2)c(C)o1	none (no result: CYP2C19 inh, CYP2C9 inhib, CYP2C9 activ, CYP2C19 act, E-sel TNF inh)
CC(C)(C)NC(=O)c1ccccc1-c1nc(-c2ccccc2Cl)no1	CYP2C19 inh 85.0, CYP2C9 inhib 100.4
Cc1cccc(CSC2=CS(=O)(=O)c3ccccc3N2)c1	CYP2C19 inh 54, CYP2C9 inhib 64 (no result: E-sel TNF inh)
O=C(NCc1ccco1)C(=O)NCC1OCCCN1S(=O)(=O)c1ccc(Cl)cc1 (stereo not given)	none (no result: CYP2C19 inh, CYP2C9 inhib, F-actin modifier, CYP2C9 activ, CYP2C19 act)
O=C(CN1C(=O)c2ccccc2S1(=O)=O)NCc1ccc2c(c1)OCO2	none (no result: CYP2C19 inh, CYP2C9 inhib, CYP2C9 activ, CYP2C19 act)
O=C(NCCOC(=O)c1ccncc1)c1ccccc1	CYP2C19 inh 71.1, CYP2C9 inhib 92.5
C=CCNS(=O)(=O)c1nc(C)c(Cl)c(C)c1C#N	E-sel TNF inh 79 (no result: F-actin modifier)
COc1cc(NC(=O)c2ccco2)c(OC)cc1NC(=O)Nc1ccc(Cl)cc1	none (no result: E-sel TNF inh)
Cc1ccc(N(C(=O)CCC(=O)Nc2cc(C)on2)C(C(=O)NC2CCCC2)c2ccncc2)cc1 (stereo not given)	CYP2C19 inh 64, CYP2C9 inhib 69 (no result: F-actin modifier)
CC(=O)N1CCN(c2ccccc2NC(=O)c2cc(Br)ccc2Cl)CC1	CYP2C9 inhib 59
CCOC(=O)c1c(-c2cccs2)csc1NC(=O)c1ccco1	none (no result: CYP2C19 inh, CYP2C9 inhib, CYP2C9 activ, CYP2C19 act)
Cc1cc(C)c2cc(CN(CCO)C(c3nnnn3Cc3ccc(F)cc3)C(C)C)c(=O)[nH]c2c1 (stereo not given)	CYP2C19 inh 76, CYP2C9 inhib 93

Assay outcomes as filed in PubChem BioAssay.
